Measured values from PubChem BioAssay (NCATS).
Inconclusive results are not listed. Active and inactive are the calls of the source. Unless noted, calls come from the whole dose curve.

Experiments:
[1] = qHTS for Inhibitors of the Functional Ribonucleoprotein Complex (vRNP) of Lassa (LASV) Arenavirus: LASV Primary Screen - GLuc reporter signal (AID 1347082; calls by dose curve; tested in HEK293 reporter line; note: nearly all actives have a fitted effect of over 60% in size)
[2] = qHTS for Inhibitors of the Functional Ribonucleoprotein Complex (vRNP) of Lassa (LASV) Arenavirus: Viability assay - alamar blue signal for LASV Primary Screen (AID 1347083; calls by dose curve; tested in HEK293 reporter line; note: nearly all actives have a fitted effect of over 80% in size)
[3] = qHTS for Inhibitors of the Functional Ribonucleoprotein Complex (vRNP) of Lymphocytic Choriomeningitis Arenaviruses (LCMV): Viability assay - alamar blue signal for LCMV Primary Screen (AID 1347085; calls by dose curve; tested in HEK293 reporter line; note: nearly all actives have a fitted effect of over 80% in size)
[4] = molecular target: Nucleoprotein (Lymphocytic choriomeningitis virus (strain Armstrong)) (UniProt P09992); assay: qHTS for Inhibitors of the Functional Ribonucleoprotein Complex (vRNP) of Lymphocytic Choriomeningitis Arenaviruses (LCMV): LCMV Primary Screen - GLuc reporter signal (AID 1347086); note: nearly all actives have a fitted effect of over 70% in size

Measured: Potency
Note: series mostly up to about 57 µM.

Sequence of Nucleoprotein (Lymphocytic choriomeningitis virus (strain Armstrong)) (P09992 whole entry, looked up): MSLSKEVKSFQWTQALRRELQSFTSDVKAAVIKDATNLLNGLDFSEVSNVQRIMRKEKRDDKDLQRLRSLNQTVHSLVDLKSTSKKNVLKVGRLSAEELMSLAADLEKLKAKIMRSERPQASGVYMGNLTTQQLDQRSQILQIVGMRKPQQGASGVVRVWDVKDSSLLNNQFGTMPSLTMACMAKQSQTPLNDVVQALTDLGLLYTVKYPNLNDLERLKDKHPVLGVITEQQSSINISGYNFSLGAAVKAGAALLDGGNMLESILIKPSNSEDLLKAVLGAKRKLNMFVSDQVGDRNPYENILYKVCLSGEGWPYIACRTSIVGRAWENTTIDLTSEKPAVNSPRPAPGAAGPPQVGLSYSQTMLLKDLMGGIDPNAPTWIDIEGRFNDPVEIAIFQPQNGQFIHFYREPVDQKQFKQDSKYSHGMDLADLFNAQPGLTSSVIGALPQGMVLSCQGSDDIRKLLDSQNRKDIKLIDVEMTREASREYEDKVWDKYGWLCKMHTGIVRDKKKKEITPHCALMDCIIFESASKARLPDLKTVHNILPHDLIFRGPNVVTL

O=C(Cn1ccnc1[N+](=O)[O-])NCc1ccccc1
inactive: all assays above

Cc1cnc(NS(=O)(=O)c2ccc(N)cc2)nc1
inactive: all assays above

O=c1[nH]c(=O)n([C@H]2O[C@H](CO)[C@@H](O)[C@@H]2O)cc1/C=C\Br
inactive: all assays above

CC(=O)CC(c1ccc([N+](=O)[O-])cc1)c1c(O)c2ccccc2oc1=O (stereo not given)
inactive: all assays above

CCCCCCCCCCCCCCCCCCO
inactive: all assays above

CCOc1ccc(NC(=O)CC(C)O)cc1 (stereo not given)
inactive: all assays above

O=C1CC2(CCCC2)CC(=O)N1
inactive: all assays above

CCN1CCN(C(=O)N[C@@H](C(=O)N[C@@H]2C(=O)N3[C@@H]2SC(C)(C)[C@H]3C(=O)O)c2ccccc2)C(=O)C1=O
inactive: all assays above

CC(=O)O[C@@H]1CC2C3CCc4cc(OC(=O)c5ccccc5)ccc4C3CCC2(C)[C@H]1OC(C)=O (stereo not given in full)
inactive: all assays above

C#C[C@]1(O)CC[C@H]2[C@@H]3CCC4=CC(=O)CC[C@@H]4[C@H]3CC[C@@]21CC
inactive: all assays above

NC(=O)NC(=O)Cc1ccccc1
inactive: all assays above

O=C(O)c1cc(=O)[nH]c(=O)[nH]1
inactive: all assays above

CN1CCN2c3ncccc3Cc3ccccc3C2C1 (stereo not given)
inactive: all assays above

CC(=O)NC(=O)c1ccccc1O
inactive: all assays above

CCN(CC)CC#CCOC(=O)C(O)(c1ccccc1)C1CCCCC1 (stereo not given)
inactive: all assays above

CCn1nc(C(=O)O)c(=O)c2cc3c(cc21)OCO3
inactive: all assays above

NC(=O)c1ccc([N+](=O)[O-])cc1Cl
inactive: all assays above

CN1C(C(=O)Nc2ccccn2)=C(O)c2ccccc2S1(=O)=O
inactive: all assays above

CC(C)CCOC(=O)c1ccc(N(C)C)cc1
inactive: all assays above

O=C1CCCc2c(O)cccc21
inactive: all assays above

O=C(O)c1ccccc1S
inactive: all assays above

COc1ccc2nc(SCc3ncc(C)c(OC)c3C)[nH]c2c1
inactive: all assays above

CC(=O)c1cc2ccccc2s1
inactive: all assays above

COc1cc(C)c(Cc2cnc(N)nc2N)cc1OC
inactive: all assays above

O=c1cc[nH]c(=O)[nH]1
inactive: all assays above

O=C(O)c1cc(-c2ccccc2)nc2ccccc12
inactive: all assays above

CCN(CC)S(=O)(=O)c1ccc(C(=O)O)cc1
inactive: all assays above

N[C@@H](Cc1cc(I)c(Oc2ccc(O)c(I)c2)c(I)c1)C(=O)O
inactive: all assays above

Nc1ccc(S(N)(=O)=O)cc1
inactive: all assays above

CC(=O)Nc1c(I)cc(I)c(C(=O)O)c1I
inactive: all assays above

C[C@H](CS)C(=O)N1CCC[C@H]1C(=O)O
inactive: all assays above

CC(C)c1ccc2oc3nc(N)c(C(=O)O)cc3c(=O)c2c1
inactive: all assays above

CCOc1nc2cccc(C(=O)O)c2n1Cc1ccc(-c2ccccc2-c2nn[nH]n2)cc1
inactive: all assays above

CCn1cc(C(=O)O)c(=O)c2cnc(N3CCNCC3)nc21
inactive: all assays above

O=C(OCc1ccccc1)c1ccccc1
inactive: all assays above

CNC[C@H](O)[C@@H](O)[C@H](O)[C@H](O)CO
inactive: all assays above

Cc1ccc(Cl)c(Nc2ccccc2C(=O)O)c1Cl
inactive: all assays above

CC(CC(C#N)(c1ccccc1)C(C)C)N(C)C (stereo not given)
inactive: all assays above

COc1cc(OC)nc(O[C@H](C(=O)O)C(OC)(c2ccccc2)c2ccccc2)n1
inactive: all assays above

CN=C(NC#N)NCCSCc1nc[nH]c1C
inactive: all assays above

O=C(O)CCCCCCCC(=O)O
inactive: all assays above

CN1[C@@H]2CCC[C@@H]1CC(NC(=O)c1nn(C)c3ccccc13)C2 (stereo not given in full)
inactive: all assays above

O=C(O)Cc1cccc2ccccc12
inactive: all assays above

CCCc1c(OCCCCc2nn[nH]n2)ccc(C(C)=O)c1O
inactive: all assays above

CC(=O)Oc1cccc(O)c1
inactive: all assays above

O=C(O)Cn1c(=O)n(Cc2ccc(Br)cc2F)c(=O)c2ccc(Cl)cc21
inactive: all assays above

CCOC(=O)C1=C(C)NC(C)=C(C(=O)OC)C1c1cccc([N+](=O)[O-])c1 (stereo not given)
inactive: all assays above

OC[C@H]1O[C@@H]2O[C@H]3[C@H](O)[C@@H](O)[C@@H](O[C@H]4[C@H](O)[C@@H](O)[C@@H](O[C@H]5[C@H](O)[C@@H](O)[C@@H](O[C@H]6[C@H](O)[C@@H](O)[C@@H](O[C@H]7[C@H](O)[C@@H](O)[C@@H](O[C@H]8[C@H](O)[C@@H](O)[C@@H](O[C@H]1[C@H](O)[C@H]2O)O[C@@H]8CO)O[C@@H]7CO)O[C@@H]6CO)O[C@@H]5CO)O[C@@H]4CO)O[C@@H]3CO
inactive: all assays above

C[C@H](NC(CCc1ccccc1)C(=O)O)C(=O)N1CCC[C@H]1C(=O)O (stereo not given in full)
inactive: all assays above

CCC(C(=O)NC(=O)NC(C)=O)c1ccccc1 (stereo not given)
inactive: all assays above

N[C@@H](CCC(=O)N[C@@H](CS)C(=O)NCC(=O)O)C(=O)O
inactive: all assays above

CC(=O)N[C@@H](CC(C)C)C(=O)O
inactive: all assays above

Cc1ccccc1C(=O)N1CC/C(=N\OS(=O)(=O)O)c2ccc(Cl)cc21
inactive: all assays above

N[C@@H](COP(=O)(O)O)C(=O)O
inactive: all assays above

C[C@](N)(Cc1ccc(O)cc1)C(=O)O
inactive: all assays above

COc1ccccc1OCC(O)CO (stereo not given)
inactive: all assays above

NC(=O)NS(=O)(=O)c1ccc(Cl)cc1
inactive: all assays above

O=C(O)c1ccccc1OP(=O)(O)O
inactive: all assays above

CCOC(=O)C(O)c1ccccc1 (stereo not given)
inactive: all assays above

O=C1CC[C@@H](C(=O)O)N1
inactive: all assays above
